Assay results taken from PubChem BioAssay (NCATS).
Inconclusive results are not listed. A call without a number means that no potency is given here. Calls of active or inactive are those of the source. Calls come from the whole dose curve; as a rule, active = well fitted inhibition curve with a large enough effect; inconclusive = small, poorly fitted or top-dose-only effect; inactive = no such curve, though single readings can be large or run the other way.

Test: NS1 protein of Zika virus - qHTS assay to identify small molecule inhibitors in human HEK 293 cells (AID 1347053); note: nearly all actives have a fitted effect of over 55% in size
Conditions: HEK293 ZIKV MR766 infection, NS1 TR-FRET, 24 h; series mostly up to 46.1 µM
Source text: National Center for Advancing Translational Sciences [NCATS]
Johns Hopkins University School of Medicine
The non-structural 1 (NS1) protein of zika virus is known to associate with the viral replication complex. This cell-based TR-FRET ZIKV NS-1 assay measures the increased NS-1 protein in human HEK 293 cells after a 24-hour Zika virus infection by a TR-FRET assay readout. A decrease in the Time-resolved fluorescence energy transfer (TR-FRET) signal in this assay by small molecule treatment indicates an inhibitory effect of the small molecule on the expression of Zika virus NS1 correlating with Zika virus replication.
HEK 293 cells were cultured in EMEM (ATCC, Cat. # 30-2003) medium with 10% fetal bovine serum (GE healthcare Life Sciences, Cat. # SH30071.03), and 1% Pen/Strep (Gibco, Cat. # 15140-122). Cells were seeded in the assay plate and incubated at 37 C with 5% CO2 for 20 hours. Compounds were added to cells and incubated for one hour before addition of ZIKV MR766 strain solution to cells (MOI = 0.5). After an incubation at 37 C for 24 hours, the reagent mixture of TR-FRET ZIKV NS1 assay using two anti-ZIKV NS1 antibodies was added to assay plates. The TR-FRET signals in assay plates were measured using an Envision plate reader (PerkinElmer). Data were normalized by using the cell-containing wells without ZIKV as a negative control (0% NS-1) and wells containing ZIKV infected cells as a positive control (100% NS-1 level).
Potency is the fitted concentration of half-maximal effect.

Row | SMILES | Potency
1 | c1ccc2c(-c3cnn4cc(-c5ccc(N6CCNCC6)cc5)cnc34)ccnc2c1 | 4.18 µM (active)
2 | C=C1C(=O)OC2C=C(C)CCC=C(C)CCC12 (stereo not given) | inactive
3 | COc1cccc(-c2cc(=O)c3ccccc3o2)c1N | inactive
4 | NC(=O)[C@@H](CCC(F)(F)F)N(Cc1ccc(-c2ncon2)cc1F)S(=O)(=O)c1ccc(Cl)cc1 | inactive
5 | O=C(O)c1c(Cl)c(Cl)c(Cl)c(Cl)c1-c1c2cc(I)c(=O)c(I)c-2oc2c(I)c(O)c(I)cc12 | inactive
6 | COc1ccccc1N1CCN(CCCNc2cc(=O)n(C)c(=O)n2C)CC1 | inactive
7 | COc1ccc(-c2coc3cc(O)cc(O)c3c2=O)cc1 | inactive
8 | CC(C)C(=O)Oc1ccc(CO)cc1[C@H](CCN(C(C)C)C(C)C)c1ccccc1 | inactive
9 | CN(C)Cc1cccc(N=C(c2ccccc2)c2c(O)[nH]c3cc(C(=O)N(C)C)ccc23)c1 | inactive
10 | CCn1c(C(=O)N(C2CC2)C2CC2)cc2c3c(ncn3C)c(Nc3cc(C)n(C)n3)nc21 | inactive
11 | COc1ccc(-c2cc(=O)c3c(O)cc(O)cc3o2)cc1O | inactive
12 | Clc1ccc(C(c2ccc(Cl)cc2)n2cc[n+](CC(OCc3ccc(Cl)cc3Cl)c3ccc(Cl)cc3Cl)c2)cc1 (stereo not given) | 11.8 µM (active)
13 | CC(C)C[C@H](CC(=O)O)C(=O)N[C@@H](Cc1c[nH]c2ccccc12)C(=O)N[C@@H](C)c1ccccc1 | inactive
14 | COc1ccc(C2Sc3ccccc3N(CCN(C)C)C(=O)C2OC(C)=O)cc1 (stereo not given) | inactive
15 | c1cc(-c2sc(-c3ccncc3)c(-c3ccncc3)c2-c2ccncc2)ccn1 | inactive
16 | NS(=O)(=O)c1cccc2c1C(=O)c1cccc(O)c1C2=O | 3.32 µM (active)
17 | COC[C@@H](c1ccc(C(F)(F)F)cc1)N1CCN(C2(C)CCN(C(=O)c3c(C)ncnc3C)CC2)C[C@H]1C | inactive
18 | O=C(O)CCC1CCC(c2cc(F)ccc2F)(S(=O)(=O)c2ccc(Cl)cc2)CC1 (stereo not given) | inactive
19 | O=C(O)[C@H]1O[C@H](Oc2cc3oc(-c4ccccc4)cc(=O)c3c(O)c2O)[C@H](O)[C@@H](O)[C@H]1O | inactive
20 | O=c1cc(-c2ccccc2)oc2cc(O)cc(O)c12 | inactive

Row | SMILES | Potency
21 | Oc1ccc(C2=Cc3ccc(O)cc3OC2)cc1 | 10.5 µM (active)
22 | CC(C(=O)O)c1ccc(-c2ccccc2)c(F)c1 (stereo not given) | inactive
23 | C[C@@H]1CCN(C(=O)CC#N)C[C@H]1N(C)c1ncnc2[nH]ccc12 | inactive
24 | Clc1ccc(Cn2c(CN3CCCC3)nc3ccccc32)cc1 | inactive
25 | CC(=O)Nc1ccc([C@H](C)C(=O)Nc2ncc(C(C)C)s2)cc1 | 3.72 µM (active)
26 | O=C1c2c(O)cc(O)cc2O[C@H](c2cc(O)c(O)c(O)c2)[C@H]1O | inactive
27 | O=C(O)c1cc(O)c2c(c1)C(=O)c1cccc(O)c1C2=O | inactive
28 | O=C(Nc1c(Cl)cncc1Cl)c1ccc(OC(F)F)c(OCC2CC2)c1 | inactive
29 | CON=C(C(=O)N[C@@H]1C(=O)N2C(C(=O)OCOC(=O)C(C)(C)C)=C(C=Cc3scnc3C)CS[C@H]12)c1csc(N)n1 | inactive
30 | O=C1c2ccccc2-[n+]2ccc3c([nH]c4ccccc43)c21 | 1.05 µM (active)
31 | O=C(O)Cc1cccc2ccccc12 | inactive
32 | OC[C@H]1O[C@@H](n2cnc3c2NC=NC[C@@H]3O)C[C@H]1O | inactive
33 | Cc1cnc(C(=O)O)c[n+]1[O-] | inactive
34 | O=C(OCC#CCSc1nnc(-c2cccc3ccccc23)o1)c1cc2ccccc2s1 | inactive
35 | C[C@H](NC(=O)C(=O)Nc1ccccc1C(C)(C)C)C(=O)N[C@@H](CC(=O)O)C(=O)COc1c(F)c(F)cc(F)c1F | inactive
36 | CN(C[C@@H]1COCCO1)S(=O)(=O)Nc1ccc2ccc3ncc(-c4cnn(C)c4)cc3c(=O)c2c1 | inactive
37 | CCN(CC)CCNC(=O)c1ccc(N)cc1 | inactive
38 | CC(C)(C)NC(=O)Nc1cccc(Nc2ncc(F)c(NC(C)(C)CO)n2)c1 | inactive
39 | CC=C(C)C(=O)O[C@H]1C(C)=C[C@]23C(=O)[C@@H](C=C(CO)[C@@H](O)[C@]12O)[C@H]1[C@@H](C[C@H]3C)C1(C)C | 11.8 µM (active)
40 | NC1CCC(Nc2nc(Nc3ccc(C(=O)N4CCCCC4)cc3)c3ncn(-c4cccc(F)c4)c3n2)CC1 (stereo not given) | inactive
